The structures appear in SMILES notation. Calls of active or inactive are those of the source. Unless noted, calls follow the shape of the dose curve; as a rule, active = well fitted curve in the direction sought with a large enough effect in the repeat runs; inconclusive = weak or mixed curves; inactive = no such curve, though single readings can be large; an effect the other way counts as inactive or inconclusive.

A short description of assay [1]: qHTS assay for identifying genotoxic compounds that show differential cytotoxicity against isogenic chicken DT40 cell lines with known DNA damage response pathways - wild type cell line (AID 743012). Also: nearly all actives have a fitted effect of over 60% in size. Also: potency is read from the fitted curve at half-maximal effect. A digest of the protocol: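 Wild type DT40, 300 cells/well, ~0.5 h settle at 37 C/5% CO2; compounds in DMSO added by pintool; 40 h at 37 C/5% CO2; CellTiter-Glo, 30 min RT; luminescence.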

Assay [2] in a line: qHTS assay for identifying genotoxic compounds that show differential cytotoxicity against isogenic chicken DT40 cell lines with known DNA damage response pathways - Rev3 mutant cell line (AID 743014). Also: nearly all actives have a fitted effect of over 55% in size. Also: potency is read from the fitted curve at half-maximal effect. On the technique in general: Quantitative high-throughput screening tests each substance at several concentrations.
Assay [3] is described as follows: qHTS assay for identifying genotoxic compounds that show differential cytotoxicity against isogenic chicken DT40 cell lines with known DNA damage response pathways - Rad54/Ku70 mutant cell line (AID 743015). Also: nearly all actives have a fitted effect of over 60% in size. Also: potency is read from the fitted curve at half-maximal effect.
Assay [4] is described as follows: qHTS assay to identify small molecule antagonists of the thyroid receptor (TR) signaling pathway (AID 743065). Also: nearly all actives have a fitted effect of over 55% in size. Also: potency is read from the fitted curve at half-maximal effect. A digest of the protocol:
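GH3.TRE-Luc rat pituitary cells (two TREs driving luciferase) were dosed with compound, then stimulated with 1 nM T3 (final) for 23.5 h at 37 C. ONE-Glo luminescence was the read-out, with CellTiter-Fluor fluorescence as the cytotoxicity counter-screen.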

Assay [5] concerns thyroid hormone receptor (rat, GH3 cells). The experiment in a line: qHTS assay to identify small molecule agonists of the thyroid receptor (TR) signaling pathway (AID 743066; calls by dose curve).
Assay [6] has as its target Estrogen receptor (Homo sapiens) (UniProt P03372). Put plainly: qHTS assay to identify small molecule antagonists of the estrogen receptor alpha (ER-alpha) signaling pathway (AID 743069; active = well fitted curve in the direction sought with a large enough effect in the signal ratio in the repeat runs, not every such curve was filed as active; inconclusive = weak or mixed curves, or effect the other way; inactive = no such curve, though single readings can be large or run the other way; the % refers to the signal ratio; also: potency is read from the fitted curve at half-maximal effect). The method in brief:
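HEK293 ER-alpha-UAS-bla GripTite cells, held overnight in 2% charcoal-stripped FBS, 5,000 cells/well, preincubated 4 h, then compound plus 17beta-estradiol for 18 h at 37C. Beta-lactamase read by LiveBLAzer B/G FRET substrate, 2 h at room temperature.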

Assay [7] in a line: qHTS assay to identify small molecule antagonists of the estrogen receptor alpha (ER-alpha) signaling pathway - cell viability counter screen (AID 743074; calls by dose curve;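 also: HEK293 cells carrying ER-alpha-UAS-bla reporter stimulated with 17beta-estradiol; nearly all actives have a fitted effect of over 45% in size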).
For assay [8], the target named is Estrogen receptor (Homo sapiens) (UniProt P03372). The experiment in a line: qHTS assay to identify small molecule agonists of the estrogen receptor alpha (ER-alpha) signaling pathway (AID 743075; calls by dose curve; also: potency is read from the fitted curve at half-maximal effect).
A short description of assay [9]: qHTS assay to identify small molecule antagonists of the estrogen receptor alpha (ER-alpha) signaling pathway using the BG1 cell line (AID 743080; calls by dose curve; also: nearly all actives have a fitted effect of over 25% in size; also: potency is read from the fitted curve at half-maximal effect). A digest of the protocol: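 Antagonist mode: compounds in DMSO were pinned onto BG1-Luc-4E2 cells alongside 17beta-estradiol agonist, incubated 21.5 h, and ERE-driven luciferase measured with ONE-Glo. Cytotoxicity was multiplexed using CellTiter-Fluor fluorescence.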

Assay [10] is described as follows: qHTS assay to identify small molecule antagonists of the estrogen receptor alpha (ER-alpha) signaling pathway using the BG1 cell line - cell viability counter screen (AID 743081).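 Also: compound given together with 17beta-estradiol as the ER stimulus; series mostly up to about 70 µM; nearly all actives have a fitted effect of over 45% in size.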
For a further assay, the target named is Aromatase (Homo sapiens) (UniProt P11511). The experiment in a line: qHTS assay to identify aromatase inhibitors (AID 743083). Also: nearly all actives have a fitted effect of over 55% in size. Also: potency is read from the fitted curve at half-maximal effect.
The nature of assay [11]: qHTS assay to identify small molecule antagonists of the androgen receptor (AR) signaling pathway - cell viability counter screen (AID 743033; also: nearly all actives have a fitted effect of over 45% in size; also: potency is read from the fitted curve at half-maximal effect).
A short description of assay [12]: qHTS assay to identify small molecule antagonists of the androgen receptor (AR) signaling pathway using the MDA cell line - cell viability counter screen (AID 743041; also: nearly all actives have a fitted effect of over 45% in size). A digest of the protocol: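 MDA-kb2 AR-luc cells (MMTV-luciferase, AR/GR responsive) treated with compounds plus R1881 agonist for 16 h at 37C. CellTiter-Fluor added at 15.5 h; fluorescence read after 30 min in the same wells.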

Assay [13] in a line: qHTS assay to identify small molecule antagonists of the thyroid receptor (TR) signaling pathway - cell viability counter screen (AID 743064). Also: nearly all actives have a fitted effect of over 50% in size. Also: potency is read from the fitted curve at half-maximal effect. The method in brief:
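Same-well viability check: GH3.TRE-Luc cells stimulated with 1 nM T3 alongside test compound for 23.5 h, followed by CellTiter-Fluor fluorescence.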

In assay [14] the target is Estrogen receptor (Homo sapiens) (UniProt P03372). The experiment in a line: qHTS assay to identify small molecule agonists of the estrogen receptor alpha (ER-alpha) signaling pathway using the BG1 cell line (AID 743079). Also: nearly all actives have a fitted effect of over 20% in size. Also: potency is read from the fitted curve at half-maximal effect.
The target of assay [15] is Androgen receptor (Homo sapiens) (UniProt P10275). The experiment in a line: qHTS assay to identify small molecule agonists of the androgen receptor (AR) signaling pathway using the MDA cell line (AID 743040; also: nearly all actives have a fitted effect of over 20% in size). The method in brief:
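MDA-kb2 breast carcinoma cells carrying MMTV-luciferase (responsive to AR and GR), plated 5 h then treated 16 h with compounds at 37C, 0% CO2. Read-out was ONE-Glo luminescence after 30 min at room temperature.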

The target is the same in assay [16]. Put plainly: qHTS assay to identify small molecule antagonists of the androgen receptor (AR) signaling pathway using the MDA cell line (AID 743042; also: nearly all actives have a fitted effect of over 55% in size; also: potency is read from the fitted curve at half-maximal effect). The method in brief: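 MDA-kb2 breast carcinoma cells carrying MMTV-luciferase (AR/GR responsive) were co-treated with compounds and the agonist R1881 for 16 h at 37C. Inhibition read as ONE-Glo luminescence; CellTiter-Fluor fluorescence measured in parallel for cytotoxicity.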

A short description of assay [17]: qHTS assay to identify small molecule antagonists of the glucocorticoid receptor (GR) signaling pathway - cell viability counter screen (AID 720693). Also: nearly all actives have a fitted effect of over 55% in size.
Assay [18] deals with Androgen receptor (Homo sapiens) (UniProt P10275). Put plainly: qHTS assay to identify small molecule agonists of the androgen receptor (AR) signaling pathway (AID 743036; active = well fitted activation curve with a large enough effect in the signal ratio in the repeat runs, with a control signal flat, not every such curve was filed as active; inconclusive = weak or mixed curves, or effect the other way; inactive = no such curve, though single readings can be large or run the other way; the % refers to the signal ratio). A digest of the protocol: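 Agonist activity was scored by beta-lactamase reporter fluorescence in stably transfected HEK293 cells exposed to compounds for 16 h at 37C and 5% CO2. Substrate loading took 2 h at room temperature.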

For assay [19] the target is unchanged. The experiment in a line: qHTS assay to identify small molecule antagonists of the androgen receptor (AR) signaling pathway (AID 743035; active = well fitted inhibition curve with a large enough effect in the signal ratio in the repeat runs, not every such curve was filed as active; inconclusive = weak or mixed curves, or effect the other way; inactive = no such curve, though single readings can be large or run the other way; the % refers to the signal ratio; also: potency is read from the fitted curve at half-maximal effect). A digest of the protocol: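 Fluorescence from a beta-lactamase FRET substrate (LiveBLAzer B/G, 2 h, room temperature) measured inhibition of R1881-stimulated signaling in GeneBLAzer AR-UAS-bla HEK293 cells exposed to compound for 16 h at 37C.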

Chain of Aromatase (Homo sapiens) (P11511 whole entry, looked up): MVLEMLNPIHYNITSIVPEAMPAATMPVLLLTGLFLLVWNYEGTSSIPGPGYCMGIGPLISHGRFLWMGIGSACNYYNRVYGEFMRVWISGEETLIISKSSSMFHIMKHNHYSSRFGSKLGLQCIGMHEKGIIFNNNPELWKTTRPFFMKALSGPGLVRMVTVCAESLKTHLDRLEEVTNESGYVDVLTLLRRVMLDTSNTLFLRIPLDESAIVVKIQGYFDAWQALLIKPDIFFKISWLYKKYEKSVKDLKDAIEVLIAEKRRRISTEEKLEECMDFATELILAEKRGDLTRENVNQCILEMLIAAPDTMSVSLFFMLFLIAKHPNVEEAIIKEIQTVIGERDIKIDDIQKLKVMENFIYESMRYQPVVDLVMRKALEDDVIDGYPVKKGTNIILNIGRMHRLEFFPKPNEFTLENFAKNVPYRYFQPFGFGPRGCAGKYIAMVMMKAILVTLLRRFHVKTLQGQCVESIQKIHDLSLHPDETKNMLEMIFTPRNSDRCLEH
Chain of Estrogen receptor (Homo sapiens) (P03372 whole entry, looked up): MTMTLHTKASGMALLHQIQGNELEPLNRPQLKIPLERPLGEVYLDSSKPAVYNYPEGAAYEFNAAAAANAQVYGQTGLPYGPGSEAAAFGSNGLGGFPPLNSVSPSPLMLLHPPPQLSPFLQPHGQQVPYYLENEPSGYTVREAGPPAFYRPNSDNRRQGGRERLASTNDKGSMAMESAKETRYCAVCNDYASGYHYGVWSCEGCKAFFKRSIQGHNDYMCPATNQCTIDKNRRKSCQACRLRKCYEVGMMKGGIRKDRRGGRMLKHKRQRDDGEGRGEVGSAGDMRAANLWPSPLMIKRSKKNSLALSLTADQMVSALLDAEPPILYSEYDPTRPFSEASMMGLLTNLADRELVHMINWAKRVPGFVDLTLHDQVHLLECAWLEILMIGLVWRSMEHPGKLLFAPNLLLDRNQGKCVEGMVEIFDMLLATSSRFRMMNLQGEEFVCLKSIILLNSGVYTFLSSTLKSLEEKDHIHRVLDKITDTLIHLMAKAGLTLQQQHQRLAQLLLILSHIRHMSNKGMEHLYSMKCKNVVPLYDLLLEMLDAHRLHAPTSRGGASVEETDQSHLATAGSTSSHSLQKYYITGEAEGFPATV
Chain of Androgen receptor (Homo sapiens) (P10275 whole entry, looked up): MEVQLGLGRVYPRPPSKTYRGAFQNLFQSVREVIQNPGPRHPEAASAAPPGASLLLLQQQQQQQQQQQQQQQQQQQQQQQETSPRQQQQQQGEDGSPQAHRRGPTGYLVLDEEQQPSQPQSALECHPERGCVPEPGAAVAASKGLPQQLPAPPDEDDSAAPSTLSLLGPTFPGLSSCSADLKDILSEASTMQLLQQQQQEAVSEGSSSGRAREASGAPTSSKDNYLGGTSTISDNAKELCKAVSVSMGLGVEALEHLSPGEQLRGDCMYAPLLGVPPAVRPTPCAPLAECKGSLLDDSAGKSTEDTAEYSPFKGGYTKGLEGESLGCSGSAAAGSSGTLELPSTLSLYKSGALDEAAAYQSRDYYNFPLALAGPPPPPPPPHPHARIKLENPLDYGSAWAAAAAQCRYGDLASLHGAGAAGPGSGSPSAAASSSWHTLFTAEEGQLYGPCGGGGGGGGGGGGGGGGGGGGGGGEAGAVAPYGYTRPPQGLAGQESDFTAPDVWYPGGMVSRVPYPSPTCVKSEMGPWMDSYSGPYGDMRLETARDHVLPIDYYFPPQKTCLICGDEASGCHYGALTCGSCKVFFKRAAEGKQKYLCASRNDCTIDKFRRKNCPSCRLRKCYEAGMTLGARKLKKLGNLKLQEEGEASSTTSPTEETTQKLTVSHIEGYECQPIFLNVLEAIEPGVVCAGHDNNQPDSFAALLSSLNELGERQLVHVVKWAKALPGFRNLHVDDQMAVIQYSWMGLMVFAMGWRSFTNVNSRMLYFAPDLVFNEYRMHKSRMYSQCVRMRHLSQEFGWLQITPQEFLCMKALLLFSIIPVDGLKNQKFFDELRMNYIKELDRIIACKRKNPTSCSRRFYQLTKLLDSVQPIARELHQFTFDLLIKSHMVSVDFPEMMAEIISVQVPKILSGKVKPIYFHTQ

`CC1(C)CCC(Cc2ccc(Cl)cc2)C1(O)Cn1cncn1` (stereo not given): the Potency in [1] was 27.3 µM (active); in assay [2], 15.4 µM (active); in assay [3], 27.3 µM (active); in [4] it was 61.1 µM (active); in assay [6] it was 61.6 µM [inconclusive] (active); in assay [9], 61.1 µM (active). The Potency with Aromatase (Homo sapiens) is 30.6 µM (active). Moreover, the Potency entry in [5], in assay [7], in assay [8] and in assay [10] was “inactive” in each case.
On to `C=CC[C@]1(O)CC[C@H]2[C@@H]3CCC4=CC(=O)CCC4=C3C=C[C@@]21C`, for which the Potency is 9.44 µM (active) in assay [1]; 16.8 µM (active) in [2]; 10.6 µM (active) in assay [3]; 10.6 µM (active) in [4]; 1.69 µM [inconclusive] (active) in assay [8]; 1.33 µM (active) in [14]. Further, the Potency in assay [9] was 29.8 µM (active). Besides, the Potency entry in assay [11], in assay [12], in [13], in [5] and in [10] was “inactive” each time.
For the compound `O=C(Nc1ccccc1)Nc1ccnc(Cl)c1`, the Potency was 17.2 µM (active) in [1]; 15.4 µM (active) in [2]; 13.7 µM (active) in assay [3]; 38.9 µM (active) in assay [11]; 30.6 µM (active) in assay [16]; 27.3 µM (active) in assay [4]. The Potency in assay [6] is 13.8 µM [inconclusive] (active); with Aromatase (Homo sapiens), 54.5 µM (active). In addition, the Potency entry in assay [15], in [5], in [7], in [8] and in assay [10] was “inactive” in each case.
As for `CCOP(=S)(OCC)Oc1cc(Cl)c(Br)cc1Cl`, the Potency entry in assay [17], in assay [11], in [15], in [12], in assay [16] and in assay [13] was “inactive” throughout. The Potency result (in [7]; in [8]; in assay [9]; in [10]; with Aromatase (Homo sapiens)) was “inactive” in each case. Besides, the call in [18] was inactive.
On to `CN1C(=O)C(O)N=C(c2ccccc2)c2cc(Cl)ccc21` (stereo not given), for which the Potency result in assay [17], in assay [11], in assay [12], in assay [6], in [7] and in [8] was “inactive” each time. The Potency entry (in [10]; in the assay with Aromatase (Homo sapiens)) was “inactive” throughout.
For `N#CCC#N`, the Potency result in assay [17], in [11], in assay [15], in assay [16], in assay [5] and in [6] was “inactive” each time. Moreover, the Potency result (in assay [7]; in assay [8]; in assay [14]; in [9]; in assay [10]; with Aromatase (Homo sapiens)) was “inactive” in each case. The figures for the Potency in assay [13] and in assay [4] were 61.1 µM (active) and 48.6 µM (active), respectively.
On to `Clc1cc(C(Cl)(Cl)Cl)cnc1Cl`, for which the Potency entry in assay [1], in assay [2], in assay [3], in assay [11], in [5] and in assay [7] was “inactive” in each case. The Potency entry in [8], in assay [14] and in assay [10] was “inactive” each time. Further, the results for the Potency (in assay [4]; with Aromatase (Homo sapiens)) were 38.6 µM (active) and 24.3 µM (active), respectively.
Turning to `CCCCC(O)(Cn1cncn1)c1ccc(Cl)cc1Cl` (stereo not given), the Potency was 15.3 µM (active) in [1]; 13.7 µM (active) in assay [2]; 13.7 µM (active) in assay [3]; 48.9 µM (active) in assay [11]; 17.4 µM (active) in assay [19]; 61.1 µM (active) in assay [4]. Moreover, the Potency in [9] is 54.4 µM (active); with Aromatase (Homo sapiens), 48.5 µM (active). Besides, in assay [18], the compound was called inactive. Further, the Potency entry in assay [15], in [12], in assay [7] and in assay [8] was “inactive” each time.
In the case of `c1cc2ccc3cccc4ccc(c1)c2c34`, the Potency in [1] was 71.9 µM (active); in [3], 67.9 µM (active). Besides, the Potency result in [15], in assay [16], in [13], in assay [4], in assay [5] and in assay [8] was “inactive” throughout. In addition, the Potency entry (in [14]; in assay [9]; in the assay with Aromatase (Homo sapiens)) was “inactive” throughout.

Values taken from PubChem BioAssay (Tox21).
